Among the data in ChEMBL document CHEMBL1157539, “Thousands of chemical starting points for antimalarial lead identification” (Nature, 2010) are Inhibition values, retold here.

The test system of the first test is Plasmodium falciparum. As to the kind of experiment: GSK_TCMDC: Inhibition of Plasmodium falciparum Dd2 in whole red blood cells, using parasite LDH activity as an index of growth. Test compounds present at 2uM. The test is classed as functional.
Usually Inhibition stands for the percentage by which the read-out fell short of the control. Consider `COc1cc(-c2nc(-c3ccc([N+](=O)[O-])cc3)c(-c3ccccc3)[nH]2)cc(OC)c1O`, for which the Inhibition was 56%.
The same measure, in the same setting: as for `COc1ccc(Nc2ncc(Cl)c(Nc3cccnc3C(N)=O)n2)cc1N1CCN(C)CC1.Cl`, the figure is 97%; as for `O=CO.O=S1(=O)NCc2ccc(Nc3nccc(Nc4ccc5c(cnn5Cc5ccccc5)c4)n3)cc21`, 33%; as for `NCCCNc1ccnc2cc(Cl)ccc12`, 25%.
As for `C[C@@H](C(=O)N1CCOCC1)N1CC[C@H](NS(=O)(=O)c2ccc3ccnc(N)c3c2)C1=O.O=CO`, the Inhibition stood at 61%.
Same read-out and setting: with `CCN(CC)S(=O)(=O)c1ccc(C(=O)Oc2ccccc2N(Cc2ccc(OC)cc2)C2=NS(=O)(=O)c3ccccc32)cc1` the figure was 63%.

For a further test, the system named is HepG2. Kind of test: GSK_TCMDC: Percent inhibition of human HepG2 cell line. Test compounds present at 10uM. The test is classed as functional.
`CCc1c[nH]c2c(N3CCCC3=O)cc(C(=O)N[C@@H](Cc3ccccc3)[C@H](O)CNC(C)(C)c3cccc(C(F)(F)F)c3)cc12.O=CO` yielded an Inhibition of 10%.
On the same count and under the same terms, with `COc1ccc2c(=O)c3ccc(OC)cc3[nH]c2c1` the figure was 12%.
The same measure, in the same setting: with `CCOC(=O)C(Oc1ccc2ccccc2c1)C(=O)OCC` the figure was 8%; with `COc1ccc(S(=O)(=O)NC2CCN(c3ccnc4cc(Cl)ccc34)C2)cc1.O=C(O)C(F)(F)F` (stereo not drawn), 12%.
The same measure, in the same setting: as for `CC1CN(c2cnn(C/C=C/c3ccc(NC(=O)c4ccc5nonc5c4)cc3)c(=O)c2Cl)CC(C)N1.O=C(O)C(F)(F)F` (stereo not drawn), the figure is 71%; as for `CCOc1ccc(Br)cc1/C=C/C(=O)Nc1ccc2c(c1)CN(C)CCC2.O=C(O)C(F)(F)F`, 18%; as for `O=C(/C=C/c1ccc(Cl)c(Cl)c1)NCCCCCCN1CCCN(C(=O)Nc2ccc(Cl)c(Cl)c2)CC1`, 25%.
